Data published in PubChem BioAssay.
Where a SMILES comes first, the peptide text is derived from it.

biological target: 6-phosphogluconate dehydrogenase, decarboxylating (Homo sapiens) (UniProt P52209); assay: inhibition of human phosphogluconate dehydrogenase – biochemical, recombinant enzyme, NADPH absorbance, primary screen (AID 1159550); conditions: recombinant 6PGD, NADPH absorbance 341 nm; at 10 µM; hits give high values
Sequence (P52209 whole entry, looked up): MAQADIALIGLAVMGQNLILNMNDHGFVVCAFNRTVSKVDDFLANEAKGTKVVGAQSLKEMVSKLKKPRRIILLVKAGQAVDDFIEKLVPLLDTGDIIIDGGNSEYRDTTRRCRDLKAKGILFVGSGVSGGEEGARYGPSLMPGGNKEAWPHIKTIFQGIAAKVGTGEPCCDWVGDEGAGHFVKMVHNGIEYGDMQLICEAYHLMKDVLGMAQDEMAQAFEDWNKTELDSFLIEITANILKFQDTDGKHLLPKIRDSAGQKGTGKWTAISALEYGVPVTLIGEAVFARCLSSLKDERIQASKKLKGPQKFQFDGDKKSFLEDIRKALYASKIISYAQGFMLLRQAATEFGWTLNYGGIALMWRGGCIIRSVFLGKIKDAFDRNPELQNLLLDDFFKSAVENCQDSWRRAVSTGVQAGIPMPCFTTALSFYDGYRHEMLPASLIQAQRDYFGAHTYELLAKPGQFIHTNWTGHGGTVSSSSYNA

inhibition, inactive:
CC(C)CCCC(C)C1CCC2C3CC(=O)[C@H]4CC(O)CCC4(C)C3CCC12C (stereo partly drawn) -4.09%
CO[C@H]1C[C@H](O[C@H]2[C@H](C)[C@@H](O[C@@H]3O[C@H](C)C[C@H](N(C)C)[C@H]3OC(C)=O)[C@@H](C)C[C@@]3(CO3)C(=O)[C@H](C)[C@H](OC(C)=O)[C@@H](C)[C@@H](C)OC(=O)[C@@H]2C)O[C@@H](C)[C@@H]1OC(C)=O -13%
COc1cc2c(cc1-c1coc3c4c(c(OC)cc3c1=O)OC(C)(C)C=C4)OCO2 8.44%
CC(C)C[C@H](NC(=O)OCC1c2ccccc2-c2ccccc21)C(=O)O 2.94%
N[C@@H](COCc1ccccc1)C(=O)O 3.6%
Nc1nc2c(ncn2[C@H]2C[C@H](O)[C@@H](CO)O2)c(=O)[nH]1 -9.26%
COc1cc(O)c2c(=O)cc(-c3ccc(O)cc3)oc2c1 6.18%
COc1c(Cl)ccc(Cl)c1C(=O)O 7.71%
COc1ccc(-c2c(O)c3c(OC)c4c(cc3oc2=O)OC(C)(C)CC4)cc1 1.85%
CC(C)C[C@H](NC(=O)[C@H](C)N)C(=O)O (H-Ala-Leu-OH) -6.83%
CCOc1ccc(C(=O)c2cc(O)c(OC)c(OC)c2O)cc1 0.271%
CC(=O)OC1CC[C@@]2(C)C(CC[C@]3(C)C2CCC2C4CC(C)(C)CCC4(C(=O)O)CC[C@]23C)C1(C)C (stereo partly drawn) 5.8%
COc1c(Cl)c(C)c2c(c1Cl)OC(=O)c1c(C)c(Cl)c(OC)c(Cl)c1O2 -8.06%
CC(=O)O[C@H]1CCC2(C)C(=CCC3C2CCC2(C)C3CC3OC4(CCC(C)CO4)C(C)C32)C1 (stereo partly drawn) -0.838%
CC(=O)OCC(=O)[C@@]1(O)CC[C@H]2[C@@H]3CC[C@@H]4C[C@H](O)CC[C@]4(C)[C@H]3C(=O)C[C@@]21C -7.21%
C[C@H](CCC(=O)O)C1CC[C@H]2[C@@H]3CC[C@H]4C[C@H](O)CC[C@]4(C)[C@H]3C[C@H](O)[C@]12C (stereo partly drawn) -1.43%
CC(=O)O[C@H]1CC[C@]2(C)[C@H]3C(=O)C=C4[C@@H]5[C@@H](C)[C@H](C)CC[C@]5(C(=O)O)CC[C@@]4(C)[C@]3(C)CC[C@H]2C1(C)C 4.87%
CCC1(C2OC(C3OC(O)(CO)C(C)CC3C)CC2C)CCC(C2(C)CCC3(CC(O)C(C)C(C(C)C(OC)C(C)C(=O)O)O3)O2)O1 (stereo not drawn) 3.18%
CC(=O)O[C@H](CC(=O)[O-])C[N+](C)(C)C -15.2%
C=C1C(C)(C)[C@@]2(Cl)C(Cl)[C@]1(Cl)C(Cl)(Cl)C2(Cl)Cl (stereo partly drawn) 6.23%
N[C@@H](Cc1ccccc1)C(=O)N[C@@H](Cc1ccc(O)cc1)C(=O)O (H-Phe-Tyr-OH) -6.19%
COc1c(C(=O)O)ccc2c1CCC(C)(C)O2 17.1%
O=C1C=CC2=C3c4cc(O)c(O)cc4CC3(O)COC2=C1 (stereo not drawn) 4.16%
CC(C)CCCCCOC(=O)COc1ccc(Cl)cc1Cl -8.81%
CC(=O)OC1CC[C@@]2(C)C(CC[C@H]3[C@@H]4CC=C(C(C)=O)[C@@]4(C)C(=O)C[C@@H]32)C1 (stereo partly drawn) 4.79%
COC(=O)C1OC(=O)C2OC23C1(C)CCC1C2(C)CCC(=O)C(C)(C)C2CC(OC(C)=O)C13C (stereo not drawn) -6.02%
CC(C)C(N)C(=O)NC(Cc1c[nH]c2ccccc12)C(=O)O (stereo not drawn) 4.18%
COc1ccc(C2COc3cc(O)ccc3C2)c(OC)c1O (stereo not drawn) 1.81%
